Source: PubChem (several laboratories)
Myeloid diff MLP: promotes myeloid progenitor differentiation; ER-HoxA9 myeloid progenitors, lysozyme-GFP differentiation, flow cytometry; calls only at 10 µM; hit rate 1% among 360,000; AID 624256;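 active = normalized GFP-positive differentiation at or above the plate's own cutoff, the solvent-only control mean plus 3 SD; inconclusive = no clear call, values can overlap the other calls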;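 note: cells exposed to compound for four days before flow analysis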
M1 antag: antagonists of human M1 muscarinic receptor; P11229; CHO-K1 hM1, Fluo-8 calcium fluorescence, ACh EC80 antagonist; inhibition, % at 3 µM; hit rate 1.3% among 360,000;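 active = percent inhibition above its own plate's cutoff, namely the mean of that plate's compound wells plus 3 SD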;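 note: peak over basal fluorescence ratio during 140 s after agonist addition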
Target sequence (P11229 whole entry, looked up): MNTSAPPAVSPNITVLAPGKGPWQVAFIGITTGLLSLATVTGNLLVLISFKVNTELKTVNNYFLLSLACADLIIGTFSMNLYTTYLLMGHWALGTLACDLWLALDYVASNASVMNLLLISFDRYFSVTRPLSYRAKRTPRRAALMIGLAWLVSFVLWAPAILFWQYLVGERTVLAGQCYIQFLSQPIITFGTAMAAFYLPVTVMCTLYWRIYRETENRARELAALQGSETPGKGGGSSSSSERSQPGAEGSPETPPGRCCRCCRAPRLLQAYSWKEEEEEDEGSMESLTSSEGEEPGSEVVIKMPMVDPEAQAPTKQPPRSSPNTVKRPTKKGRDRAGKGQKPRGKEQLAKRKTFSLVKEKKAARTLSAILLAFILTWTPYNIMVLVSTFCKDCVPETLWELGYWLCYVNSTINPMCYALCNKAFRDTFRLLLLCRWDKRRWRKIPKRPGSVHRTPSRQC
ATG4B inhibitor: blocks human ATG4B protease cleavage of LC3 substrate; hit rate 0.51% among 340,000; AID 504462; Q9Y4P1; inhibition, % at 8.33 µM; ATG4B cleavage of LC3-PLA2, NBD-HPC fluorescence, 1 h; in the data active = inhibition above about 40%
SKN-1 block: C. elegans SKN-1 inhibition; C. elegans VP596 Pgst-4::GFP/RFP ratio, acrylamide-induced, 24 h; inhibition, % at 21.8 µM; hit rate 0.49% among 360,000;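 active = interference check ratio from 0.5 to 1.5 plus GFP to RFP signal ratio inhibition reaching or exceeding a fixed threshold, cut at about 30% in these data, passing the limit was not always enough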
CHRM1 agonist: human M1 muscarinic receptor agonism. P11229. CHO-K1 hM1, Fluo-8 calcium fluorescence, agonist mode; 0% DMSO, 100% acetylcholine EC100. activation, % at 3 µM. hit rate 0.33% among 360,000. AID 588814;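 active = activation above the run's mean compound activation plus 3 SD, cut at about 16% in these data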;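 note: peak over basal fluorescence ratio within a 140 s kinetic read after compound addition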
M1 PAM: human CHRM1 positive allosteric modulation. P11229. CHO-K1 hM1, Fluo-8 calcium fluorescence, ACh EC20; 0% = ACh EC20, 100% = maximal ACh. activation, % at 3 µM. hit rate 0.088% among 360,000. AID 588819; in the data active = activation above about 19%, passing the limit was not always enough
Each line names hits and unclear results; the compound was inactive in the other large screens. A selection: hits, their analogues and other compounds. The true share with any hit is near 3.5%.

COc1ccc(C)cc1Nc1n[n+](-c2ccccc2)c(-c2cc([N+](=O)[O-])cc(OC)c2O)s1	Myeloid diff MLP active
CC(NC(=O)c1cc(COc2ccc3ncccc3c2)on1)c1ccc(F)cc1 (stereo not given)	M1 antag 34
COc1ccc(C2=NNC(c3cccnc3)=Nc3ccc(OC)cc32)cc1	none
O=C(COc1ccc2ccccc2c1Br)NC(=S)Nc1cccc(CO)c1	none
CCN(CC(=O)NCc1ccc(Cl)cc1)C(=O)c1ccc(C#N)cc1	none (no result: Myeloid diff MLP)
Cc1cccc(Cn2c(Sc3nc(C)cs3)nc3c2c(=O)[nH]c(=O)n3C)c1	SKN-1 block 40
Nc1nonc1-n1nnc(C(=O)N/N=C/c2ccncc2)c1-c1ccccc1	none
N#C/C(=C\C1=C(N2CCOCC2)C(=C\c2ccc(Cl)cc2)/CC1)C(=O)Nc1ccccc1F	Myeloid diff MLP active
COc1ccccc1CN(Cc1cc2c(C)ccc(C)c2[nH]c1=O)Cc1nnnn1Cc1ccco1	SKN-1 block 37
COc1cc(CNC(C)c2ccccc2)cc(Br)c1OCc1ccc(F)cc1 (stereo not given)	SKN-1 block 66
CC(C)(C)N(Cc1ccccc1)C(=O)COC(=O)c1ccc(S(=O)(=O)N2CCOCC2)cc1	none
O=[N+]([O-])c1ccc(N/N=C/c2cn(Cc3ccc(F)cc3)c3ccccc23)nc1	Myeloid diff MLP active
O=C(CCn1c(=O)c2sccc2n(CC(=O)OCc2ccccc2)c1=O)NCc1ccco1	none
Cc1ccc(NC(=O)c2cncc(Br)c2)c([N+](=O)[O-])c1	none
Brc1ccc(-c2nc(N/N=C/c3cccnc3)c3ccccc3n2)cc1	Myeloid diff MLP active
Cc1cc(C)c(C(=O)/C=C/c2ccco2)c(=O)[nH]1	Myeloid diff MLP active
Cn1cc(CN2CCC(C(=O)Nc3cccc(-c4cccc(F)c4)c3)CC2)cn1	none
N#Cc1ccccc1COC(=O)c1cccc(S(=O)(=O)N2CCCC2)c1	none
O=C(Nc1cccc(Br)c1)Oc1cccc2cccnc12	M1 antag 43.5 (no result: ATG4B inhibitor)
Cc1ccc(NC(=O)/C(C#N)=N/Nc2ccc(C(=O)O)cc2)c(C)c1	M1 PAM 24
O=C1C(O)CC2c3ccccc3CC3(CCCC3)N12 (stereo not given)	Myeloid diff MLP active
CCN(C(=O)c1ccc(C(C)(C)C)cc1)c1nnc(Cn2nnc3ccccc32)s1	Myeloid diff MLP active, M1 antag 37
COC(=O)CNC(=S)NC(=O)c1ccc(C(C)(C)C)cc1	M1 antag 72
COCCCn1c(C)nc2c(c1=O)c1nc3ccccc3nc1n2CCc1ccccc1	Myeloid diff MLP active
CCC[N+]1(CC#CCC(c2ccccc2)c2ccccc2)CCCCC1	M1 antag 63
NC(=O)CCc1nc2cc(C(F)(F)F)ccc2n(Cc2ccccc2)c1=O	none
CC(=O)N1CCc2cc(S(=O)(=O)CCC(=O)NCc3ccc(F)cc3)ccc21	none
Cc1nnc(N2CCC(C(=O)N3CCCCC3)CC2)c2nn(-c3ccc(Cl)cc3)c(C)c12	Myeloid diff MLP inconclusive, ATG4B inhibitor 53
COc1ccc(NC(=O)C2=CC(c3cccs3)=NS(=O)(=O)N2C)cc1	Myeloid diff MLP active
COc1ccc(S(=O)(=O)N2CCCCCC2)cc1C(=O)N1CCN(C(C)=O)CC1	none (no result: ATG4B inhibitor)
COP(=O)(OC)C(=NNS(=O)(=O)c1ccc(C)cc1)c1ccccc1	none (no result: ATG4B inhibitor)
CCOC(=O)C1C(C(=O)OCC)C2C(=O)C3C(C(=O)OCC)C(C(=O)OCC)C3C(=O)C12 (stereo not given)	none (no result: ATG4B inhibitor)
Cn1cc(CN2CCCC(C(=O)c3ccc(-c4ccccc4)c(F)c3)C2)cn1 (stereo not given)	M1 antag 28
Cc1cccc(NC(=O)NNC(=O)COc2ccc(Cl)cc2)c1	none
